In all, about 320,000 compounds went through this assay and about 240 (0.075%) were called active.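 Rule for the calls: active = inhibition at or above 25%, using the most active replicate where run in duplicate; inactive = inhibition below 25%.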 Only a selection was taken, and actives are over-represented in it overall.

The target of the test is Serine/threonine-protein kinase 33 (Homo sapiens) (UniProt Q9BYT3). Description: STK33 phosphorylation of MBP blockers – biochemical, ADP-Glo luminescence, homogeneous, cell-free, primary screen (AID 2661). The note with it: purified STK33, MBP phosphorylation, at 10 µM, stronger effect = higher value. In general terms: ADP-Glo turns the ADP formed in a reaction into a luminescent signal.
Sequence of Serine/threonine-protein kinase 33 (Homo sapiens) (Q9BYT3 whole entry, looked up): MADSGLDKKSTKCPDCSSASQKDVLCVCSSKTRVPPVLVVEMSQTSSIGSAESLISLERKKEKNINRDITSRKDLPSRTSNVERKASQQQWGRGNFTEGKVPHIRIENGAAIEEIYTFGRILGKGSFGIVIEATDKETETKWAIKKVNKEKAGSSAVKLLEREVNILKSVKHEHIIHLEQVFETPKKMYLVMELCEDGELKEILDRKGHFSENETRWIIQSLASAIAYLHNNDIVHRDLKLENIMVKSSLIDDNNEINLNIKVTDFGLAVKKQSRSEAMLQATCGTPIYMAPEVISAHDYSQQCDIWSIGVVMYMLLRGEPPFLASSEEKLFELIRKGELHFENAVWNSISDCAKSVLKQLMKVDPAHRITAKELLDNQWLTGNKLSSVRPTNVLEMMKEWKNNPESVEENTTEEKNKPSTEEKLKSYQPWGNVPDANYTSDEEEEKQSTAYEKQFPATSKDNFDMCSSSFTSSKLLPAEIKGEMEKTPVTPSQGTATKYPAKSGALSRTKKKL
Broadly, the inhibition is the change of the read-out against control, counted positive when it falls. For `Cc1ccc2c(c1)NC(=O)[C@@]1(C)[C@@H](c3ccccc3)[C@H]3COc4ccc(Cl)cc4[C@@H]3N1C2=O`, the inhibition is -0.222% (inactive). For the molecule `CN(CCc1ccccc1)C(=O)c1cccc(NC(=O)Cc2ccc([N+](=O)[O-])cc2)c1`, the inhibition was 0.236% (inactive). Turning to `COc1ccc2nc3n(c(=O)c2c1)-c1cc(C)ccc1C(=O)NC3Cc1ccc(O)cc1` (stereo not given), the inhibition is -0.57% (inactive).

Take `COc1ccc(-c2sc3ccccc3c2-c2ccc(OCCN3CCOCC3)cc2)cc1`: the inhibition was -0.928% (inactive). For the molecule `CC(C)n1cnc2c(Nc3cccc(Cl)c3)nc(N(CCO)CCCO)nc21`, the inhibition is 55.5% (active). The same measure for `COc1ccc(C(=O)COC(=O)C(O)c2ccccc2)c(OC)c1` (stereo not given): -0.118% (inactive); for `Cc1onc(-c2c(F)cccc2Cl)c1C(=O)OCC(=O)N1C(C)CCCC1C` (stereo not given): -0.377% (inactive); for `COc1ccccc1C(=O)COC(=O)COc1ccc(C#N)cc1`: 5.03% (inactive). The same measure for `O=C(CNC(=O)c1n[nH]c2ccccc12)Nc1cc(Cl)ccc1Cl`: 1.57% (inactive); for `O=C(Nc1cccc(S(=O)(=O)N2CCOCC2)c1)C12CC3CC(CC(C3)C1)C2`: -0.903% (inactive). The same measure for `COc1ccccc1CNC(=O)COC(=O)c1cccs1`: -1% (inactive); for `CCN(C[C@H]1N[C@@](CC)(C(=O)OC)[C@H]2C(=O)N(C)C(=O)[C@@H]12)C(=O)Nc1ccc(F)cc1`: -1.58% (inactive).

Take `O=C(COC(=O)c1ccc2c(c1)OCCO2)NCc1ccccc1Cl`: the inhibition was 0.627% (inactive). The same measure for `Cn1c(N)c(C(=O)COC(=O)c2ccc3ccccc3c2)c(=O)n(C)c1=O`: -1.35% (inactive). Turning to `COc1c(O)cc2oc(-c3ccc(O)c(O)c3)cc(=O)c2c1O`, the inhibition was 44.2% (active).

With `CC(=O)NC(CC(=O)Nc1ccc(S(=O)(=O)N2CCOCC2)cc1)c1ccccc1` (stereo not given), the inhibition was 2.28% (inactive).

Turning to `CSCCC1NC(=O)N(CC(=O)Nc2cccc(S(=O)(=O)N3CCCCCC3)c2)C1=O` (stereo not given), the inhibition is -1.42% (inactive). In the case of `Oc1ccc(N=Cc2c(O)ccc3ccccc23)cc1`, the inhibition is 57.4% (active).

On to `Cc1noc(C)c1C(=O)OC(C)C(=O)Nc1ccc2c(c1)OCO2` (stereo not given), for which the inhibition is -2.76% (inactive).

For `Cc1ccc(C(=O)Nc2ccc3c(c2)OCCO3)cc1S(=O)(=O)N1CCOCC1`, the inhibition was -0.304% (inactive). Regarding `CC1CCN(C2=NC(=O)/C(=C/c3cn[nH]c3-c3ccccc3)S2)CC1`, the inhibition is 0.902% (inactive). Consider `Cc1cc(NC(=O)CSc2ncc(C(F)(F)F)cc2Cl)no1`, for which the inhibition is -0.4% (inactive). On to `COc1ccc2sc(-c3ccc(S(C)(=O)=O)cc3)c(-c3ccc(C(N)=O)cc3)c2c1`, for which the inhibition was 0.996% (inactive). As for `NS(=O)(=O)c1ccc(CNC(=S)NC(=O)c2ccco2)cc1`, the inhibition is -0.0738% (inactive). The same measure for `O=C(COC(=O)c1n[nH]c2ccccc12)Nc1ccccc1Br`: -1.11% (inactive); for `CC(C)(C)OC(=O)C[C@@H]1C/C=C\C[C@@H](CC(=O)N[C@@H](CO)Cc2ccccc2)C(=O)N2CCC[C@H]2COC1=O`: -0.177% (inactive). To `O=C(COC(=O)c1ccncc1)Nc1ccc2c(c1)OCO2` belongs 0.121% (inactive).

As to `CCC(CO)Oc1cc(NCc2ccccc2)c2ncn(C3CCCC3)c2c1` (stereo not given), the inhibition is 3.27% (inactive).

On to `CC1CCN(C2=NC(=O)/C(=C/c3ccc(O)cc3)S2)CC1`, for which the inhibition is 25.8% (active). To `O=C(COC(=O)CSc1ccccc1)Nc1ccc(F)cc1F` belongs -1.54% (inactive). As for `C=CC[C@@H](CC(=O)N[C@@H](CO)Cc1ccccc1)C(=O)N[C@H](COC(=O)[C@H](CC=C)CC(=O)OC(C)(C)C)Cc1ccccc1`, the inhibition was -0.409% (inactive). For `COc1ccccc1N(CC(=O)Nc1ccc(C)cc1Cl)S(=O)(=O)c1cccs1`, the inhibition was -0.284% (inactive). With `S=C(Nc1cccc(Cl)c1)Nc1ccc2cn[nH]c2c1`, the inhibition is 27% (active). As for `CCCc1cc(=O)[nH]c(SCC(=O)Nc2ccc(S(=O)(=O)N3CCCC3)cc2)n1`, the inhibition was -1.05% (inactive). The same measure for `CCOc1cc(/C=C2\SC(N3CCCCC3)=NC2=O)ccc1O`: 8.65% (inactive). To `CCCCCCSc1ccc(-c2nc3ccc(Cl)cn3c2NCc2ccccc2)cc1` belongs -0.955% (inactive). To `COc1ccc(S(=O)(=O)N2CCOCC2)cc1NC(=O)CSc1nnc(NC2CC2)s1` belongs -0.646% (inactive).

`COc1ccc(S(=O)(=O)N2CCN(c3cnccn3)CC2)cc1`: the inhibition is 0.373% (inactive). On to `Cc1ccc(CNC(=O)COC(=O)C2CCC2)cc1`, for which the inhibition was -0.167% (inactive). The same measure for `N=c1c2c(-c3ccccc3)c(-c3ccccc3)n(Cc3ccccc3)c2ncn1CCCO`: -0.27% (inactive). Regarding `CC(OC(=O)c1ccc(Cl)cc1O)C(=O)NCCC1=CCCCC1` (stereo not given), the inhibition is -0.652% (inactive). Turning to `Cc1ccc(C(=O)OCC(=O)N2CCCCCC2)cc1S(=O)(=O)N1CCOCC1`, the inhibition was -2.28% (inactive). To `O=S(=O)(Nc1ncnc2sccc12)c1cccc(F)c1` belongs -0.694% (inactive); to `O=C(COC(=O)c1cccnc1Cl)NC12CC3CC(CC(C3)C1)C2`, -1.76% (inactive); to `Cn1c(N)c(C(=O)COC(=O)c2cccc(S(=O)(=O)N3CCOCC3)c2)c(=O)n(C)c1=O`, -0.402% (inactive). As to `C[C@H](CO)N1C[C@H](C)[C@@H](CN(C)S(=O)(=O)c2ccc(F)cc2)Oc2ccc(NC(=O)CCC(F)(F)F)cc2C1=O`, the inhibition is -3.43% (inactive). The same measure for `COc1ccc(C(=O)COC(=O)c2c(C)noc2C)cc1Cl`: 0.472% (inactive). Consider `Cc1ccc(C)c(NC(=O)CN(C)C(=O)COc2ccc3ccccc3c2)c1`, for which the inhibition was -0.402% (inactive). Take `COc1ccc(-c2nc3cnccn3c2NC2CCCCC2)cc1-c1cccc(Cl)c1`: the inhibition is 0.0525% (inactive). For `Cc1ccc(C2(C)NC(=O)N(CC(=O)N3CC(=O)Nc4ccccc43)C2=O)cc1` (stereo not given), the inhibition was -1.43% (inactive). With `CC(C)C[C@H](CO)Nc1nc(N(C)c2cccc(Cl)c2)c2ncn(C(C)C)c2n1`, the inhibition was -0.739% (inactive). The same measure for `COc1ccccc1N=Cc1c(O)c2ccccc2oc1=O`: -1.49% (inactive); for `CCOC(=O)[C@@H]1[C@H]2COc3ccc(Br)cc3[C@H]2N2C(=O)N(c3ccc(C)cc3)C(=O)[C@@]12C`: -0.0883% (inactive). To `CCN(c1ccccc1)S(=O)(=O)c1ccc(C(=O)Nc2ccccc2OC)cc1` belongs -0.186% (inactive). As for `O=C1NC(Cc2ccc(O)cc2)c2nc3ccc(Cl)cc3c(=O)n2-c2ccccc21` (stereo not given), the inhibition is -0.58% (inactive).

The record behind these values is PubChem BioAssay AID2661 (Broad Institute, 2010).
